Screening data (PubChem)
BAZ2B block: qHTS Assay for Inhibitors of BAZ2B. AlphaScreen BAZ2B-H3K14Ac peptide displacement. Potency, µM (titrated, usually from 114 µM), for inactives: top-dose activity change, negative = inhibition, usual class: inhibitors. hit rate 4.4% among 360,000; further: on the % scale 0 is the no-effect control and ±100 the full control effect; nearly all actives have a fitted effect of over 60% in size
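AlphaScreen displacement of biotin-H3(5-23)K14Ac peptide (50 nM final) from BAZ2B (50 nM final) in PBS pH 7.4, 0.01% Tween-20; complex preformed 30 min RT, then compounds (top 110 uM) 30 min RT, beads 20 min dark.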
HP1b binding inh: HTS for Inhibitors of HP1-beta Chromodomain Interactions with Methylated Histone Tails; hit rate 0.56% among 390,000; AlphaScreen HP1-beta / biotin-H3K9me3 peptide binding; Potency, µM (top dose mostly 114 µM), for the others: at the highest dose activity change, negative = inhibition, most hits filed as inhibitors; further: nearly all actives have a fitted effect of over 70% in size
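Compound inhibition of the preformed complex between 50 nM HP1-beta and 50 nM biotinylated H3K9me3 peptide was read by AlphaScreen. Buffer was PBS pH 7.4 with 0.01% Tween-20. Incubations ran 30 min at room temperature, with 10 ug/mL donor/acceptor beads.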
G9a inh: qHTS Assay for Inhibitors of Histone Lysine Methyltransferase G9a | G9a H3K9 monomethylation, AlphaScreen, 2 h | Histone-lysine N-methyltransferase EHMT2 (Homo sapiens), Q96KQ7 | hit rate 8.8% among 350,000 | Potency, µM (highest dose often 102 µM), without a hit: top-dose activity, negative = inhibition, hits mostly inhibitors | AID 504332, 2011; further: on the % scale 0 is the no-effect control and ±100 the full control effect; nearly all actives have a fitted effect of over 75% in size
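Chemiluminescent proximity detection of H3K9 monomethylation, read after 10 min bead incubation in the dark. Reaction: 20 nM G9a, 500 nM biotin-H3K9 peptide, 20 uM SAM cofactor, 2 h, room temperature, following 15 min enzyme-compound preincubation.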
Sfp PPTase inh: qHTS Assay for Inhibitors of Bacillus subtilis Sfp phosphopantetheinyl transferase (PPTase); Biochemical Sfp PPTase activity, qHTS; Potency, µM, without a hit: largest response in the series, negative = inhibition, actives largely listed as inhibitors; hit rate 3.5% among 310,000;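 further: the enzyme is Sfp with the accession as filed and its product quenches rhodamine fluorescence; 0% = enzyme reaction without inhibitor and -100% = no enzyme wells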
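Buffer: 50 mM Hepes-Na pH 7.6, 10 mM MgCl2, 0.01% Nonidet P-40, 0.01% BSA. Enzyme 15 nM, pre-exposed to compound 15 min; substrates then added and fluorescence change tracked over 30 min.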
JMJD2A Tudor inh: qHTS Assay for Inhibitors of JMJD2A-Tudor Domain. Lysine-specific demethylase 4A (Homo sapiens), O75164. AlphaScreen JMJD2A-Tudor / H3K4me3 peptide binding. Potency, µM (doses to about 114 µM), inactives show at the highest dose activity change, negative = inhibition, usual class: inhibitors. hit rate 4.4% among 390,000; further: on the % scale 0 is the no-effect control and ±100 the full control effect; nearly all actives have a fitted effect of over 50% in size
Target sequence (O75164 whole entry, looked up, the tested form may be a part): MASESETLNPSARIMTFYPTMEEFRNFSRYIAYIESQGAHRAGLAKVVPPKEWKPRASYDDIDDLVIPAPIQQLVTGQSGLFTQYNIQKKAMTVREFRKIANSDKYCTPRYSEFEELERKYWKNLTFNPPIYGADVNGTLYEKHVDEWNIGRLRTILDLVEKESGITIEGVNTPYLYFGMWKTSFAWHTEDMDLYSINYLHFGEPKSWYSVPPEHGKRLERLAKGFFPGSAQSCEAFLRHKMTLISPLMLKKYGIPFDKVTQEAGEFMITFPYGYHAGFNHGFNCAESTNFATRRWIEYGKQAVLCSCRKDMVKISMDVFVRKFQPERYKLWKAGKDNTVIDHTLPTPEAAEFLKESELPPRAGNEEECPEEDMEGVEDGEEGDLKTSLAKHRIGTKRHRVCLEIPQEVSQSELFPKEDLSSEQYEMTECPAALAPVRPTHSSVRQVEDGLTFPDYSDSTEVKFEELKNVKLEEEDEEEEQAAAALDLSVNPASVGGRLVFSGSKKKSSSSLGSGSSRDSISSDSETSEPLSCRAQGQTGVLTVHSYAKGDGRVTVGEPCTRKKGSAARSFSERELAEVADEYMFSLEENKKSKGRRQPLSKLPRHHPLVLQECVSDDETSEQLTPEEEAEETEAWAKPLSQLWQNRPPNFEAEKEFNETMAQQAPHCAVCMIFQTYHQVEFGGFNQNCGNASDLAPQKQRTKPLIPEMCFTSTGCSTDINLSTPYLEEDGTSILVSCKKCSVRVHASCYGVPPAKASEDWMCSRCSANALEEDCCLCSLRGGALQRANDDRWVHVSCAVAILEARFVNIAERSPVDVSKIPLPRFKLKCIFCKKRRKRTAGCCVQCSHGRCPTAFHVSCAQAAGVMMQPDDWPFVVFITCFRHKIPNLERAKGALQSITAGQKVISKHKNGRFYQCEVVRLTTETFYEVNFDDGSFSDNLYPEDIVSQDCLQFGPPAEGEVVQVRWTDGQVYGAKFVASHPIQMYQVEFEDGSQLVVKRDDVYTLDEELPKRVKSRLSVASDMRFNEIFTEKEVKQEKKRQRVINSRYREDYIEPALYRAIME
An asterisk follows results filed as active; u = inconclusive; x = not tested or not shown; ! = a repeat was not active; [ ] = another dose, or the depositor's remark. Rows were chosen to be rich in hits. Some 12% of all compounds tested hit in one or more screens of this group. The call rests on the fitted dose curve; in most records, active means well fitted curve in the direction sought with a large enough effect; inconclusive means small, poorly fitted or top-dose-only effect, or another doubt; inactive means no such curve, though single readings can be large; an effect the other way counts as inactive or inconclusive. Potency means the concentration at half of the fitted maximal effect.

SMILES | BAZ2B block | HP1b binding inh | G9a inh | Sfp PPTase inh | JMJD2A Tudor inh
COc1ccc(OC)c(-c2nn(-c3ccccc3)cc2C(=O)NCC(c2ccco2)N2CCCC2)c1 (centres undefined) | -36% | -1% | 33%[12.7 µM] | x | u
COc1cccc(N2CC(NC(=O)c3ccc(S(=O)(=O)N4CCOCC4)cc3)CC2=O)c1 (centres undefined) | -9% | 50% | -46%[59 µM] | x | -17%
CCC(C)N(CC(=O)Nc1cccc(C)c1C)C(=O)CCl (centres undefined) | x | 37% | -43% | -2% | -15%
Cc1ccc(C)c(N2CCN(C(=O)CCS(=O)(=O)c3cc4c(cc3Cl)NC(=O)CO4)CC2)c1 | -4% | 12% | 10%[59 µM] | x | -16%
Clc1ccc(CN2CCc3nc(Nc4ccc5c(c4)OCCO5)ncc3C2)cc1 | 18µM* | -22% | -29%[12.7 µM] | x | 28µM*
CCOC(=O)C1=C(CC)OC(N)=C(C#N)C1c1ccc(OC)cc1OC (centres undefined) | -4% | 33% | -12%[59 µM] | 11% | -18%
NC(=O)c1cnn2c(C(F)(F)F)cc(-c3ccccc3)nc12 | 5% | 33% | 13%[59 µM] | 10% | -1%
O=C(C1CCCN(Cc2cc(Br)ccc2O)C1)N1CCCCC1 (centres undefined) | 50µM* | -7% | 25µM* | -15% | 7.9µM*
O=C(Cc1c(O)c2ccccc2oc1=O)c1ccc(C(F)(F)F)cc1 | 8% | 8% | -22% | 5% | -6%
Brc1cccc(C2Nc3cccc4cccc(c34)N2)c1 | u | -13% | 35µM* | -20% | -13%
NC(N)=N/N=C/c1ccc(OCc2ccc(Cl)cc2)cc1 | -7% | -9% | u | 22µM* | u
CCOc1ccc(-n2c(SCC(=O)Nc3cccc(Cl)c3)nc3c(oc4ccccc43)c2=O)cc1 | 2% | 14% | -5%[59 µM] | x | -18%
COC(=O)N1C2=C(c3ccccc3[C@@H]1CC(=O)Nc1ccc3ccc4cccc5ccc1c3c45)[C@@H]1C(=O)N(c3ccccc3)C(=O)[C@@H]1[C@H](C)C2 | x | x | x | 0% | x
CCOC(=O)N/N=C1/C[C@@H](O)[C@@H](O)[C@@H]2[C@@H]3C(=O)N(C4CCCCC4)C(=O)[C@H]3CC[C@H]12 | x | x | x | 16% | x
Cc1ccc(N(C(=O)CCCC(=O)Nc2ccccn2)C(C(=O)NC2CCCC2)c2ccc(O)cc2)cc1C (centres undefined) | 3% | -6% | 8.9µM* | 17% | -21%
COc1cc(C(Nc2ccccn2)c2ccc3ccc(C)nc3c2O)cc(OC)c1O (centres undefined) | 50µM* | u | u | 18µM* | 50µM*
COc1ccc(C(=S)N2CCOCC2)cc1OC(=O)c1cc(OC)c(OC)c(OC)c1 | u | u | 7.9µM* | 45µM* | u
O=C(NCCCN1CCCCC1)c1ccc2c(c1)ncn2C1CCCC1 | -19% | 43% | 45µM* | 3% | -8%
O=[N+]([O-])c1ccc(CSc2ccc(S(=O)(=O)N3CCCC3)cn2)cc1 | -6% | 19% | 3%[2.33 µM] | x | -19%
Cc1ccc(NC(C)c2cc(Cl)ccc2O)cc1 (centres undefined) | 50µM* | -29% | -38%[59 µM] | -3% | u
Cc1ccc(S(=O)(=O)CCC(=O)c2ccc(F)cc2)cc1 | 8% | 49% | 126% | 6% | -3%
COCCCn1c(=S)[nH]c(C)c(C)c1=O | 10% | 27% | x | u | 22µM*
CCN(CC)C(=O)[C@H]1C[C@H](CC(=O)NCCC2=CCCCC2)C(=O)N2CCc3c([nH]c4ccc(Cl)cc34)[C@]12C | x | -11% | x | x | u
c1ccc(Cc2ccc(OCCN3CCOCC3)cc2)cc1 | -25% | 20% | -9% | -6% | -24%
COc1ccc(-c2csc(NNC3=NCCCCC3)n2)cc1 | u | u | 10µM* | 13µM* | u
SMILES | BAZ2B block | HP1b binding inh | G9a inh | Sfp PPTase inh | JMJD2A Tudor inh
O=[N+]([O-])c1cc(Cl)ccc1NCCc1ccccn1 | 10µM* | u | u | 8% | 45µM*
Cc1ccc(C(=O)CNc2ccccc2C)cc1 | -6% | 14% | u | -16% | -13%
CCN(CC)c1ccc(C(=S)N2CCN(c3ccccc3)CC2)cc1 | 10µM* | u | 11µM* | u | -17%[11.4 µM]
O=C(O/N=C1\CCCCC1c1ccc([N+](=O)[O-])cc1[N+](=O)[O-])c1c(F)cccc1F (centres undefined) | u | -31% | 40µM* | u | 45µM*
N#CC1=C(S)N(c2ccccc2)C(c2ccc(-c3ccccc3Cl)o2)NC1=O (centres undefined) | u | u | u | 40µM* | u
O=C(Nc1ccc2nc3n(c(=O)c2c1)CCCCC3)C(=O)N1CCN(c2ccccc2)CC1 | -5% | 32% | 4% | 16% | -6%
CC(=O)N=c1sccn1CC(O)c1ccccc1 (centres undefined) | -22% | 31% | -4% | 4% | -9%
Cc1cc(NC(=O)CCOc2ccc(F)cc2)no1 | -9% | 36% | 56µM* | -5% | -1%
COC(=O)c1ccc(C)cc1 | x | 45% | x | x | -7%
CC(=O)NC(=S)Nc1ccc(NC(=S)NC(=O)c2cccs2)cc1 | -6% | 35% | x | 7% | -29%
COCCNC(=O)[C@@]1(Cc2ccccc2)C=C[C@@H](C)N1C(=O)OC | x | x | x | 17% | x
S=C(NCCCCNC(=S)NCc1ccccc1)NCc1ccccc1 | -20% | -11% | 45µM* | -12% | -1%
O=[N+]([O-])c1ccc(O)c(Nc2c([N+](=O)[O-])ccc3nonc23)c1 | 50µM* | -24%[57 µM] | 50µM* | -9% | u
COc1ccc(C(=O)Nc2ccc(/C(C)=N/NC(=O)c3ccncc3)cc2)cc1 | 50µM* | x | 22µM* | 50µM* | x
CCOC(=O)C1=C(CC)OC(N)=C(C#N)C1c1ccsc1 (centres undefined) | u | 30% | 56µM* | u | -1%
N=c1c[n+](N2CCOCC2)[n-]o1 | 50µM* | 2% | 8.9µM*! | -11% | 56µM*
COC(=O)C1=C(C)N(CCc2ccc(OC)c(OC)c2)C(=O)/C1=C\N(C)C | -3% | 46% | 45µM* | -23% | -6%
COc1ccccc1-n1cc(C(=O)N2CCCC(CO)(Cc3ccccc3C)C2)cn1 (centres undefined) | -4% | 31% | u | 13% | -20%
Cc1ccc(Nc2ccccc2)cc1 | 14% | 16% | -13%[59 µM] | -7% | -29%
